The text below walks through data of PubChem BioAssay (EPA / NIEHS).

Each structure is given as a SMILES string. Inconclusive results are not listed. Active and inactive are the calls of the source. Rule for the calls, unless noted: active = hit-call score of the fitted dose curve at least 0.9, where 1 is the maximum; inactive = score below 0.9.

Assay [1] concerns the target Paired box protein Pax-6 (Homo sapiens) (UniProt P26367). Put plainly: ATG_Pax6_CIS: Attagene CIS-FACTORIAL HepG2 Assay for human Paired Box 6 (PAX6) (AID 2282956). The settings on record: HepG2 CIS-FACTORIAL PAX6 reporter transcription, RNA readout; actives raise or lower the signal. Put shortly: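 Transient MRTU transfection of HepG2 → compound exposure 24 h → TriZol RNA, oligo(dT) RT → PCR, 6-FAM primer extension, HpaI cut → capillary electrophoresis; activity fitted both directions against DMSO.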

Assay [2] can be described thus: ATG_PXRE_CIS: Attagene CIS-FACTORIAL HepG2 Assay for human Pregnane X Receptor Element (PXRE) (AID 2282957). The conditions noted are these: HepG2 Attagene CIS-FACTORIAL PXRE reporter, mRNA; actives raise or lower the signal. Put shortly: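 Transfect HepG2 with MRTUs (cis promoter elements); dose chemical, incubate 24 h; isolate RNA, RT with oligo(dT), PCR, 6-FAM label, HpaI cut, CE. Gain/loss fit vs DMSO.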

Assay [3] in a line: ATG_RORE_CIS: Attagene CIS-FACTORIAL HepG2 Assay for human RAR-related Orphan Receptor Element (RORE) (AID 2282959). The conditions noted are these: HepG2 Attagene cis-factorial RORE reporter, mRNA; actives raise or lower the signal. The method in brief: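 Transfect HepG2 with MRTUs; treat 24 h; extract RNA; RT with oligo(dT); PCR with reporter-specific primers; 6-FAM primer extension; HpaI digest 2 h at 37 C; capillary electrophoresis. Fit vs DMSO, bidirectional.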

A short description of assay [4]: ATG_Sox_CIS: Attagene CIS-FACTORIAL HepG2 Assay for human SRY-box transcription factor (SOX) (AID 2282960). The settings on record: HepG2 Attagene cis-factorial SOX reporter, mRNA; actives raise or lower the signal. The method in brief:
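Fluorescence-labelled cDNA fragments from reporter transcripts, sized by CE, give the signal. Cells: HepG2, transiently transfected with cis-regulated reporter units. Exposure 24 h; DMSO negative control; bidirectional curve fitting.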

In assay [5] the target is Transcription factor Sp1 (Homo sapiens) (UniProt P08047). Put plainly: ATG_Sp1_CIS: Attagene CIS-FACTORIAL HepG2 Assay for human Specificity Protein 1 (Sp1) (AID 2282961). The conditions noted are these: HepG2 Sp1 cis-reporter transcription, actives raise or lower the signal. Put shortly: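 Chemicals are dosed onto HepG2 cells transfected with multiple cis-promoter reporter constructs, and after 24 h reporter RNA is reverse-transcribed, PCR-amplified and resolved by capillary electrophoresis for fluorescence quantitation; activity is scored up or down against DMSO.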

Assay [6] can be described thus: ATG_SREBP_CIS: Attagene CIS-FACTORIAL HepG2 Assay for human Sterol Regulatory Element Binding (SREBP) (AID 2282962). The settings on record: HepG2 Attagene cis-factorial SREBP reporter, mRNA; actives raise or lower the signal. Put shortly: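 Transfected HepG2 (cis-regulated reporter library, endogenous TFs) → compound 24 h → total RNA → oligo(dT) RT → reporter-specific PCR → FAM primer extension, HpaI cut → CE fluorescence. Fit bidirectional vs DMSO.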

Assay [7] addresses Signal transducer and activator of transcription 3 (Homo sapiens) (UniProt P40763). In words: ATG_STAT3_CIS: Attagene CIS-FACTORIAL HepG2 Assay for human Signal Transducer and Activator of Transcription 3 (STAT3) (AID 2282963). The settings on record: HepG2, Attagene cis-factorial STAT3 reporter transcription; actives raise or lower the signal. The method in brief: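 Values derive from bidirectional fits relative to DMSO of reporter mRNA levels, measured by RT-PCR with capillary electrophoresis, in HepG2 cells carrying transiently transfected cis-regulated reporter units and exposed 24 h.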

The nature of assay [8]: ATG_TA_CIS: Attagene CIS-FACTORIAL HepG2 Assay for human TA Basal Promoter (AID 2282964). The conditions noted are these: HepG2 Attagene CIS-factorial TA basal promoter reporter; actives raise or lower the signal. Put shortly: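 Read-out: fluorescent reporter-transcript fragments resolved by capillary electrophoresis after RT-PCR and HpaI digestion. Source: HepG2 cells carrying transiently transfected multi-reporter cis constructs, treated 24 h. Endpoint fitted bidirectionally relative to DMSO.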

Assay [9] is described as follows: ATG_TCF_b_cat_CIS: Attagene CIS-FACTORIAL HepG2 Assay for human T-Cell-Factor with beta-catenin (TCF/b-cat) (AID 2282965). The conditions noted are these: HepG2 TCF/beta-catenin cis-reporter transcription, actives raise or lower the signal. Put shortly:
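HepG2, transient MRTU transfection, cis-element-driven reporters (endogenous TFs). 24 h compound exposure. Readout: reporter mRNA by RT-PCR + 6-FAM primer extension, HpaI digest, capillary electrophoresis. Gain/loss fit vs DMSO baseline.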

Assay [10] in a line: ATG_TAL_CIS: Attagene CIS-FACTORIAL HepG2 Assay for human TAL Basal Promoter (AID 2282966).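 Note: background control endpoint measuring basal TAL promoter reporter mRNA not a specific factor.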 The conditions noted are these: HepG2 Attagene cis-factorial TAL promoter reporter; actives raise or lower the signal. The method in brief: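 Fluorescence of labelled reporter cDNA fragments, resolved by capillary electrophoresis, gave the readout. Human HepG2 liver cells carried transiently transfected cis-element reporter units and were treated for 24 hours; activity was fitted bidirectionally against DMSO.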

Assay [11] is described as follows: ATG_TGFb_CIS: Attagene CIS-FACTORIAL HepG2 Assay for human Transforming Growth Factor (TGF) (AID 2282967). The settings on record: HepG2 Attagene CIS TGFb reporter, mRNA transcription; actives raise or lower the signal. The method in brief:
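Transient MRTU transfection of HepG2 (FuGene 6). Dose 24 h. TriZol RNA, oligo(dT) RT, PCR, 6-FAM primer extension, HpaI cut, CE. Bidirectional fit, DMSO = baseline.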

Assay [12] in a line: ATG_VDRE_CIS: Attagene CIS-FACTORIAL HepG2 Assay for human Vitamin D Receptor Element (VDRE) (AID 2282968). The conditions noted are these: HepG2 VDRE cis-reporter transcription, actives raise or lower the signal. The method in brief:
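Cell-based multiplexed reporter format in human liver HepG2 cells, 24 h post-dose. Fluorescence from capillary electrophoresis of reporter cDNA gives the signal, with DMSO as negative control and baseline.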

Assay [13] deals with Steroid hormone receptor ERR1 (Homo sapiens) (UniProt P11474). In words: ATG_ERRa_TRANS: Attagene TRANS-FACTORIAL HepG2 Assay for human Estrogen-Related Receptor alpha (ERRa) (AID 2282971; active = hit-call score of the fitted dose curve at least 0.9, where 1 is the maximum). The settings on record: HepG2 Attagene TRANS reporter, ERRa transactivation. The method in brief: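 Reporter transcript induction was quantified by RT-PCR and capillary electrophoresis of FAM-labelled, HpaI-cut products after 24 h treatment of HepG2 cells carrying transiently transfected GAL4-UAS reporter units and an exogenous ERRa-Gal4 fusion; activity scored as increase over DMSO.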

For assay [14], the target named is X-box-binding protein 1 (Homo sapiens) (UniProt P17861). In words: ATG_Xbp1_CIS: Attagene CIS-FACTORIAL HepG2 Assay for human X-box Binding Protein 1 (XBP1) (AID 2282972). The conditions noted are these: HepG2 XBP1 cis-element reporter, Attagene multiplex; actives raise or lower the signal. Put shortly: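 HepG2, transient MRTU transfection (cis-promoter driven), 24 h compound exposure. Total RNA → oligo(dT) RT → PCR → 6-FAM labeling → HpaI cut → CE. Bidirectional fit vs DMSO.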

Assay [15] in a line: ATG_GAL4_TRANS: Attagene TRANS-FACTORIAL HepG2 Assay for GAL4 (Internal Marker) (AID 2282976; active = hit-call score of the fitted dose curve at least 0.9, where 1 is the maximum). The settings on record: HepG2 Attagene TRANS GAL4 internal marker reporter. Put shortly:
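First, HepG2 cells were transfected with reporter units under GAL4-UAS control. Next, they were treated with chemical for 24 h. Finally, RNA was reverse-transcribed, PCR-amplified, FAM-labelled and resolved by capillary electrophoresis, with induction scored against DMSO.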

In assay [16] the target is Estrogen-related receptor gamma (Homo sapiens) (UniProt P62508). In words: ATG_ERRg_TRANS: Attagene TRANS-FACTORIAL HepG2 Assay for human Estrogen-Related Receptor gamma (ERRg) (AID 2282977; active = hit-call score of the fitted dose curve at least 0.9, where 1 is the maximum;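 note: hits increase reporter signal over DMSO so potencies reflect activators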). The conditions noted are these: HepG2 Attagene TRANS reporter, ERRg transactivation. The method in brief: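 HepG2 cells transiently transfected with multiplexed GAL4-UAS reporter units and chimeric NR-Gal4 constructs were exposed to test chemicals for 24 h. Reporter mRNA was measured by RT-PCR, 6-FAM primer extension, HpaI digestion and capillary electrophoresis; gain-of-signal versus DMSO.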

The target in assay [17] is Estrogen receptor (Homo sapiens) (UniProt P03372). Put plainly: ATG_ERa_TRANS: Attagene TRANS-FACTORIAL HepG2 Assay for human Estrogen Receptor alpha (ERa) (AID 2282970; active = hit-call score of the fitted dose curve at least 0.9, where 1 is the maximum). The conditions noted are these: HepG2 Attagene TRANS ERa GAL4 reporter, mRNA. The method in brief: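 Human liver HepG2, transient transfection of multiple GAL4-UAS reporter units; TRANS format (exogenous NR-Gal4 chimera). 24 h dosing. Readout: reporter mRNA, RT-PCR, 6-FAM primer extension, HpaI digest, capillary electrophoresis. Positive direction vs DMSO.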

A short description of assay [18]: ATG_PPRE_CIS: Attagene CIS-FACTORIAL HepG2 Assay for human Peroxisome Proliferator-activated Response Element (PPRE) (AID 2282958). The settings on record: HepG2 PPRE cis-element reporter, Attagene transcription factor profiling; actives raise or lower the signal. Put shortly: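 DMSO served as negative control and baseline for bidirectional curve fitting. Signal came from PPRE-regulated reporter mRNA in HepG2 cells, measured 24 h post-dosing by RT-PCR, 6-FAM primer extension and capillary electrophoresis.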

The nature of assay [19]: ATG_M_19_TRANS: Attagene TRANS-FACTORIAL HepG2 Assay for M19 Transcription Factor (Internal Marker) (AID 2282974; active = hit-call score of the fitted dose curve at least 0.9, where 1 is the maximum). The settings on record: HepG2 Attagene TRANS-FACTORIAL M19 internal marker reporter. Put shortly: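 Multiplexed TRANS format: HepG2 liver cells bearing transient GAL4-UAS reporter units, chemical treatment 24 h, reporter transcripts quantified by RT-PCR plus capillary electrophoresis. DMSO defines baseline.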

Chain of Steroid hormone receptor ERR1 (Homo sapiens) (P11474 whole entry, looked up, the tested form may be a part): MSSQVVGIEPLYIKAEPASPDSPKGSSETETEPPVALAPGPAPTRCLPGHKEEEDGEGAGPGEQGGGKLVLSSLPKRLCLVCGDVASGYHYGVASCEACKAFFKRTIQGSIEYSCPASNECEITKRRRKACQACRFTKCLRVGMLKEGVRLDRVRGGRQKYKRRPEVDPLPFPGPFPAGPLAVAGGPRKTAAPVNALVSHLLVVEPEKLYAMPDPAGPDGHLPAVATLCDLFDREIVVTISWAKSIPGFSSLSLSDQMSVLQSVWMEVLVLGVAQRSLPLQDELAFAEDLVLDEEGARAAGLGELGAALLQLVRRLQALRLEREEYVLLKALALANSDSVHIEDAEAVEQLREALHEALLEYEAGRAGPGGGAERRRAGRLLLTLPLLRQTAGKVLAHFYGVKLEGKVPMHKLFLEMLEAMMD
Chain of X-box-binding protein 1 (Homo sapiens) (P17861 whole entry, looked up): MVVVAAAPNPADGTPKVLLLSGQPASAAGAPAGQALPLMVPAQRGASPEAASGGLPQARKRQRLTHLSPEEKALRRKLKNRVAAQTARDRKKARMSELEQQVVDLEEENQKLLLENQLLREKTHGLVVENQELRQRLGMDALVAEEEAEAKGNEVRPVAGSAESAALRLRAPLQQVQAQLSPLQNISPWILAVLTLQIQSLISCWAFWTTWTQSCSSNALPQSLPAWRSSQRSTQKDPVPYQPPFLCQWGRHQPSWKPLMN
Chain of Transcription factor Sp1 (Homo sapiens) (P08047 whole entry, looked up): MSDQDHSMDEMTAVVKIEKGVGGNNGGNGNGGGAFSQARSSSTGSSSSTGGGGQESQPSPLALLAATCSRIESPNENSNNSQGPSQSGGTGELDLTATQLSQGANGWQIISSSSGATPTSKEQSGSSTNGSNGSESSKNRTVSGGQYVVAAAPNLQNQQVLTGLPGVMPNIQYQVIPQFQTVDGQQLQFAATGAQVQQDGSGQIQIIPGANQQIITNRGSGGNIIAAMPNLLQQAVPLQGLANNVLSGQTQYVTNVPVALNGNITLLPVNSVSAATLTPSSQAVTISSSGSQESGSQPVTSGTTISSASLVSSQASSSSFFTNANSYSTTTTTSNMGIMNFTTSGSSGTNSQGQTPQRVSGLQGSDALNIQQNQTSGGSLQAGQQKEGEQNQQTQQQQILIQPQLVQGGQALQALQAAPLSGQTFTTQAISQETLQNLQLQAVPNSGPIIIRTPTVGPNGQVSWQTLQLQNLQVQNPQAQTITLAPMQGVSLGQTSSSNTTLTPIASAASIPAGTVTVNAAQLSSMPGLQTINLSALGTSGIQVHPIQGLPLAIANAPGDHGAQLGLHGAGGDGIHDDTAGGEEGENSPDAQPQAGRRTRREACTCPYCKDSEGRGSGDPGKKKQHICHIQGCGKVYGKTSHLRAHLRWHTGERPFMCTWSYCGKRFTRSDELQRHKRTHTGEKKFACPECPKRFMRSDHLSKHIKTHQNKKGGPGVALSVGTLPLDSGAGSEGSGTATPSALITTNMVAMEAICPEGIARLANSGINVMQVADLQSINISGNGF
Chain of Paired box protein Pax-6 (Homo sapiens) (P26367 whole entry, looked up): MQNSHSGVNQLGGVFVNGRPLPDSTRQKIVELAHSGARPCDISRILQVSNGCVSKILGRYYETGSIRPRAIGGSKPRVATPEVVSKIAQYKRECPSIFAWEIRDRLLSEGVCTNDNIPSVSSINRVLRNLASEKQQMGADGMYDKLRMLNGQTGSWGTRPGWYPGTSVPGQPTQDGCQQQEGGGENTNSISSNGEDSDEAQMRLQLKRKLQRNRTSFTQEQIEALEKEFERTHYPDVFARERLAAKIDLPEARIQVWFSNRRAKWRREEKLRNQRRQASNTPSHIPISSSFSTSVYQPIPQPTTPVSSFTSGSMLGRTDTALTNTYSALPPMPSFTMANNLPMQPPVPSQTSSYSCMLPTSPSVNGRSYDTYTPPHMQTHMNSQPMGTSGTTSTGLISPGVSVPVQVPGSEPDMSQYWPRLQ
Chain of Signal transducer and activator of transcription 3 (Homo sapiens) (P40763 whole entry, looked up): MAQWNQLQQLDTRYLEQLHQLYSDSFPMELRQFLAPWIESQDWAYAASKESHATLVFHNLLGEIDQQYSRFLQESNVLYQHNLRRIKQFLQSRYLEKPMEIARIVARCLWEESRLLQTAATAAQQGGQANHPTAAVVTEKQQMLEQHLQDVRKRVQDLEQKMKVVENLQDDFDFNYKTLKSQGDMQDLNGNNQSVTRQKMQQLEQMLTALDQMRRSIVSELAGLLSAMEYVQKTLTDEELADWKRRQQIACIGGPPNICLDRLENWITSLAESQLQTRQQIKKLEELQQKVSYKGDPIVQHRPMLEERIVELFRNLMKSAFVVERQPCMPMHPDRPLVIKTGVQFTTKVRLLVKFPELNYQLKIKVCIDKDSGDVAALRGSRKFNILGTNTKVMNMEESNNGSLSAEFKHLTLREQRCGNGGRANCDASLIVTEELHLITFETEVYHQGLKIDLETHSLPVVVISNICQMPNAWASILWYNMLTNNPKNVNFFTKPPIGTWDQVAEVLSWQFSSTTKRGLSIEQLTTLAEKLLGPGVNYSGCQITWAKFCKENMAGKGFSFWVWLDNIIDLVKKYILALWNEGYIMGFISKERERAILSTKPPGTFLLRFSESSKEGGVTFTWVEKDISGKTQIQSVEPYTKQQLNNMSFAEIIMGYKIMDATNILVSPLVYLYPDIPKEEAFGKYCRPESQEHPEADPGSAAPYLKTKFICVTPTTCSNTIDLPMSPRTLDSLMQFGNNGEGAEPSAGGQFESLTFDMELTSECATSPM
Chain of Estrogen receptor (Homo sapiens) (P03372 whole entry, looked up, the tested form may be a part): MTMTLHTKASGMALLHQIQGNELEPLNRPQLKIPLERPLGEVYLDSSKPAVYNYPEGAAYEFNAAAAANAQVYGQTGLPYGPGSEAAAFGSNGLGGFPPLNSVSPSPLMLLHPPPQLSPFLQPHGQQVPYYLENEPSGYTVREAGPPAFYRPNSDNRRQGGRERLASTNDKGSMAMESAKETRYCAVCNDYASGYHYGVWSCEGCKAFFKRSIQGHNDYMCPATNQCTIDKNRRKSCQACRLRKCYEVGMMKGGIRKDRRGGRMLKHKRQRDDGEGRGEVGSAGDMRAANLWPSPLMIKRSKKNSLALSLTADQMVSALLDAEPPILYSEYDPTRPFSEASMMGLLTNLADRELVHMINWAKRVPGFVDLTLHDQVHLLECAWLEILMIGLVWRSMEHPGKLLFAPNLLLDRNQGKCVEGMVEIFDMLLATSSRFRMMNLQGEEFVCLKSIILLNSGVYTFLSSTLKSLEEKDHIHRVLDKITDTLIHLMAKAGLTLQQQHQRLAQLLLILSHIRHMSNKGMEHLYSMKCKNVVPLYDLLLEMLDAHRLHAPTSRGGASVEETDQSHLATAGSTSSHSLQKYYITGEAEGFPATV
Chain of Estrogen-related receptor gamma (Homo sapiens) (P62508 whole entry, looked up, the tested form may be a part): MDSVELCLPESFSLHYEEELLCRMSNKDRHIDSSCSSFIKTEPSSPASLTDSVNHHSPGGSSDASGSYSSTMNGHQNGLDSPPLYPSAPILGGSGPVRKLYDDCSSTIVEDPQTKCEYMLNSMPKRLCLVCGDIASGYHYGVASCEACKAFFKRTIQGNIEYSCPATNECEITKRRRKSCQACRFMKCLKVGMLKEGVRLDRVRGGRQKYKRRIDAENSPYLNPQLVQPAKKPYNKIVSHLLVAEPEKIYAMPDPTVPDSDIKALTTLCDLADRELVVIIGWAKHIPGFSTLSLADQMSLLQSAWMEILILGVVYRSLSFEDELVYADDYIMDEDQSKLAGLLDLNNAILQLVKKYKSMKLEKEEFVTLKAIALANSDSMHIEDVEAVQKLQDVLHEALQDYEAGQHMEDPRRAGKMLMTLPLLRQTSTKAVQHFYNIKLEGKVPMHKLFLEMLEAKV

`CC1(C)[C@H]2CC[C@]1(C)C(=O)C2`: the compound was classed as inactive in assay [1], in assay [2], in [3], in assay [4], in [5] and in assay [6]. Moreover, the compound was classed as inactive in assay [7], in assay [8], in assay [9], in [10], in assay [11] and in assay [12]. For the same compound, the result in assay [13], in assay [14], in assay [15] and in assay [16] was inactive.

Regarding `OCCc1ccncc1`, the compound was called inactive in assay [1], in assay [2], in assay [3], in [4], in assay [5] and in assay [6]. For the same compound, the call in assay [7], in assay [8], in assay [9], in assay [10], in assay [11] and in assay [12] was inactive. The result in [17], in assay [13], in assay [14] and in [15] was inactive.

For the compound `Cn1c(=O)[nH]c2ncn(C)c2c1=O`, the outcome in [1], in [2], in assay [18], in assay [4], in [5] and in [6] was inactive. The result in [7], in [8], in assay [9], in assay [10], in assay [11] and in assay [12] was inactive. The compound was classed as inactive in assay [17], in assay [14] and in assay [15].

Take `CCOCC(=O)O`: the call in assay [1], in assay [18], in assay [3], in assay [4], in assay [6] and in assay [8] was inactive. Besides, the outcome in assay [10], in [11], in assay [13], in assay [14] and in assay [19] was inactive. In [2], the AC50 is 72 µM (active).

One may read the AC50 as the concentration at which the activity in the assay is half-maximal.
